PubChem BioAssay (Tox21)
Several values for one entry are separate records, joined by “and”; a condition that tells them apart may be missing. Equal entries are not always repeated. Records with an inconclusive call do not appear. A call without a number means that no potency is given here. Where a structure was tested more than once in an assay, its records may differ in their call. Activity calls are given as the source filed them. Unless noted, calls come from the whole dose curve.

Experiments:
[1] = qHTS assay to identify small molecule agonists of the vitamin D receptor (VDR) signaling pathway - cell viability counter screen (AID 743224; active = well fitted curve in the direction sought with a large enough effect in the repeat runs; an effect the other way counts as inactive or inconclusive; note: nearly all actives have a fitted effect of over 50% in size; note: potency is the fitted concentration of half-maximal effect)
In short: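 Cells: VDR-bla, 2,000/well, settled 4 h. Treatment: compounds in DMSO, 16 h, 37C/5% CO2. Readout: CellTiter-Glo luminescence after 30 min RT.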

[2] = qHTS assay to identify small molecule antagonists of the vitamin D receptor (VDR) signaling pathway - cell viability counter screen (AID 743225; active = well fitted curve in the direction sought with a large enough effect in the repeat runs; an effect the other way counts as inactive or inconclusive; note: nearly all actives have a fitted effect of over 50% in size; note: potency is the fitted concentration of half-maximal effect)
In short: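 VDR-UAS-bla HEK 293T cells were plated and incubated 4 h at 37C, then dosed with compound plus 3 nM (final) 1-alpha,25-dihydroxyvitamin D3 for 16 h. After the 2 h beta-lactamase read, viability in the same wells was read as CellTiter-Glo luminescence after 30 min at room temperature.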

[3] = qHTS assay to identify small molecule agonists of the NFkB signaling pathway - cell viability counter screen (AID 1159515); note: nearly all actives have a fitted effect of over 55% in size; note: potency is the fitted concentration of half-maximal effect
In short: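 Cells are seeded (2,000 NFkB-bla ME-180 per well), rested overnight, and dosed with DMSO-dissolved compounds for 5 hr at 37 C. Viability is then read by CellTiter-Glo luminescence after 30 min at room temperature.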

[4] = qHTS assay to identify small molecule agonists of the endoplasmic reticulum stress response signaling pathway - cell viability counter screen (AID 1159517); note: nearly all actives have a fitted effect of over 50% in size; note: potency is the fitted concentration of half-maximal effect
In short: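 Steps: seed 1,500 ESRE-bla HeLa cells per well; incubate overnight at 37 C, 5% CO2; add compounds in DMSO for 5 hr; run FRET substrate 2 hr RT; add CellTiter-Glo, wait 30 min, read luminescence.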

[5] = qHTS assay to identify small molecule antagonists of the retinoid-related orphan receptor gamma (ROR-gamma) signaling pathway - cell viability counter screen (AID 1159520; active = well fitted curve in the direction sought with a large enough effect in the repeat runs; an effect the other way counts as inactive or inconclusive; note: nearly all actives have a fitted effect of over 50% in size; note: potency is the fitted concentration of half-maximal effect)
In short: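 Tet-on ROR gamma CHO cells were given compounds for 2 hr, then doxycycline hyclate at 1 uM final, and incubated 16 hr at 37 C. Viability was measured as ATP content by CellTiter-Glo luminescence.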

[6] = molecular target: Nuclear receptor ROR-gamma (Homo sapiens) (UniProt P51449); experiment: qHTS assay to identify small molecule antagonists of the retinoid-related orphan receptor gamma (ROR-gamma) signaling pathway (AID 1159521; active = well fitted curve in the direction sought with a large enough effect in the repeat runs; an effect the other way counts as inactive or inconclusive; note: nearly all actives have a fitted effect of over 50% in size; note: potency is the fitted concentration of half-maximal effect)
In short: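 Tet-on ROR-gamma CHO cells with ROR response element-luciferase reporter; compounds added 2 hr before 1 uM doxycycline induction, then 16 hr at 37 C. Antagonism scored as decreased ONE-Glo luminescence.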

[7] = qHTS assay to identify small molecule agonists of the AP-1 signaling pathway - cell viability counter screen (AID 1159525); note: nearly all actives have a fitted effect of over 55% in size; note: potency is the fitted concentration of half-maximal effect
In short: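 Same-well cytotoxicity counter screen of the Tox21 10K library in ME-180 cells. The readout is ATP-dependent luminescence after 5 h compound treatment. Data are normalised to DMSO and tetra n-octyl ammonium bromide controls.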

[8] = qHTS assay to identify small molecule agonists of the AP-1 signaling pathway (AID 1159526); note: potency is the fitted concentration of half-maximal effect
[9] = qHTS assay to identify small molecule agonists of the endoplasmic reticulum stress response signaling pathway (AID 1159516; active = well fitted activation curve with a large enough effect in the signal ratio in the repeat runs, not every such curve was filed as active; the % refers to the signal ratio)
In short: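 Cells are seeded at 1,500 per well and incubated overnight. Compounds in DMSO are added for 5 hr at 37 C, then beta-lactamase FRET substrate for 2 hr at room temperature, and fluorescence at 460 and 530 nm is measured.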

SMILES	Potency [1]	Potency [2]	Potency [3]	Potency [4]	Potency [5]	Potency [6]	Potency [7]	Potency [8]	Potency [9]
CC(=O)C(=O)O	inactive	inactive	inactive	inactive	inactive	inactive	inactive	inactive	–
CC(=O)Nc1c(I)c(NC(C)=O)c(I)c(C(=O)O)c1I	–	–	inactive	inactive	inactive	inactive	inactive	inactive	–
CN(C)C(=O)Nc1ccc(Cl)c(Cl)c1	inactive	inactive	inactive	inactive	inactive	inactive	inactive	inactive	inactive
CCCCNC(=O)NS(=O)(=O)c1ccc(C)cc1	inactive	inactive	inactive	inactive	inactive	inactive	inactive	inactive	–
C=C(C)C(=O)OCC(C)O (stereo not drawn)	inactive	inactive	inactive	inactive	inactive	inactive	inactive	inactive	–
Oc1ccccc1	inactive	inactive	inactive	inactive	inactive	inactive	inactive	inactive	inactive
Cc1ccc(S(=O)(=O)O)cc1	inactive	inactive	inactive	inactive	inactive	–	inactive	inactive	inactive
CCCc1cc(=O)[nH]c(=S)[nH]1	inactive	inactive	inactive	inactive	inactive	inactive	inactive	inactive	–
O=S1(=O)OC(c2ccc(O)cc2)(c2ccc(O)cc2)c2ccccc21	inactive	inactive	inactive	inactive	inactive	inactive	inactive	inactive	inactive
CN1CCC[C@H]1c1cccnc1	inactive	inactive	inactive	inactive	inactive	inactive	inactive	inactive	–
CCCCCCc1ccc(O)cc1O	38.9 µM (active) and inactive	49 µM (active)	inactive	inactive	61.3 µM (active) and inactive	inactive	43.8 µM (active) and inactive	–	inactive
F[B-](F)(F)F	inactive	inactive	inactive	inactive	inactive	inactive and 49.2 µM (active)	inactive	inactive	inactive
O=C1NC(=O)C(c2ccccc2)(c2ccccc2)N1	inactive	inactive	inactive	inactive	inactive	inactive	inactive	inactive	–
CC(C)c1c(C(=O)Nc2ccccc2)c(-c2ccccc2)c(-c2ccc(F)cc2)n1CC[C@@H](O)C[C@@H](O)CC(=O)O	inactive	inactive	inactive	inactive	–	1.86 µM (active) and 11.4 µM (active) and 2.66 µM (active)	inactive	inactive	–
CCN(CC)C(=O)c1cccc(C)c1	inactive	inactive	inactive	inactive	inactive	inactive	inactive	inactive	–
Nc1ccc(S(N)(=O)=O)cc1	inactive	inactive	inactive	inactive	inactive	–	inactive	inactive	–
O=c1[nH]cnc2c1ncn2[C@H]1CC[C@@H](CO)O1	inactive	inactive	inactive	inactive	inactive	inactive	inactive	inactive	–
CC(C)NCC(O)c1ccc(O)c(O)c1 (stereo not drawn)	inactive	inactive	inactive	inactive	inactive	inactive	inactive	inactive	–
Cc1cn([C@H]2C=C[C@@H](CO)O2)c(=O)[nH]c1=O	inactive	inactive	inactive	inactive	inactive	inactive	inactive	inactive	–
Nc1c2c(nc3ccccc13)CCCC2	inactive	inactive	inactive	inactive	inactive	inactive	inactive	inactive	–
CCOC(N)=O	inactive	inactive	inactive	inactive	inactive	inactive	inactive	inactive	–

SMILES	Potency [1]	Potency [2]	Potency [3]	Potency [4]	Potency [5]	Potency [6]	Potency [7]	Potency [8]	Potency [9]
CC(O)(P(=O)(O)O)P(=O)(O)O	inactive	inactive	inactive	inactive	inactive	–	inactive	inactive	–
CN(C)C(=S)SC(=S)N(C)C	1.26 µM (active) and 692 nM (active) and 1.06 µM (active)	inactive	5.02 µM (active) and 977 nM (active) and 6.74 µM (active)	inactive	2.37 µM (active)	703 nM (active) and 770 nM (active) and 1.06 µM (active)	11.2 µM (active) and 5.49 µM (active) and 16.9 µM (active)	–	–
CCCCC(CC)C(=O)O (stereo not drawn)	inactive	inactive	inactive	inactive	inactive	inactive	inactive	inactive	–
O=C1OC2(c3ccccc31)c1cc(Br)c(O)c(Br)c1Oc1c2cc(Br)c(O)c1Br	inactive	inactive	inactive	inactive	inactive	inactive	inactive	inactive	–
CC12CCC(CC1)C(C)(C)O2	inactive	inactive	inactive	inactive	inactive	inactive	inactive	inactive	–
O=C1NS(=O)(=O)c2ccccc21	inactive	inactive	inactive	inactive	inactive	inactive	inactive	inactive	–
NS(=O)(=O)c1cc2c(cc1Cl)NCNS2(=O)=O	inactive	inactive	inactive	inactive	inactive	inactive	inactive	inactive	–
Cc1ncc([N+](=O)[O-])n1C	inactive	inactive	inactive	inactive	inactive	–	inactive	inactive	–
CCCCCCCCCCCC[N+](C)(C)Cc1ccccc1	27 µM (active) and 29.9 µM (active) and 13.3 µM (active)	19.1 µM (active) and 15 µM (active) and 21.3 µM (active)	53.9 µM (active) and 47.4 µM (active) and 23.9 µM (active)	17 µM (active) and 21.2 µM (active) and 26.8 µM (active)	67.3 µM (active) and 66.4 µM (active) and inactive	47.6 µM (active) and 21.1 µM (active)	23.9 µM (active)	–	–
O=C1O[C@H]([C@@H](O)CO)C(O)=C1O	inactive	inactive	inactive	inactive	inactive	inactive	inactive	inactive	–
CN(C)CCOC(C)(c1ccccc1)c1ccccn1 (stereo not drawn)	inactive	inactive	inactive	inactive	inactive	inactive	inactive	inactive	–
Cc1cc(=O)oc2cc(O)ccc12	inactive	inactive	inactive	inactive	inactive	–	inactive	inactive	–
COc1ccc2c(c1)c(CC(=O)O)c(C)n2C(=O)c1ccc(Cl)cc1	inactive	inactive	inactive	inactive	inactive	–	inactive	inactive	–
CCc1nc(N)nc(N)c1-c1ccc(Cl)cc1	17.4 µM (active)	–	inactive	inactive	inactive	inactive	inactive	–	–
NC(CO)(CO)CO	inactive	inactive	inactive	inactive	inactive	inactive	inactive	inactive	–
CN(C)CCOC(c1ccccc1)c1ccccc1	inactive	inactive	inactive	inactive	inactive	inactive	inactive	49.3 µM (active)	–
COc1ccc(CN(CCN(C)C)c2ccccn2)cc1	inactive	inactive	inactive	inactive	inactive	inactive	inactive	–	–
CNNCc1ccc(C(=O)NC(C)C)cc1	inactive	inactive	inactive	inactive	inactive	–	inactive	inactive	–
CS(=O)(=O)OCCCCOS(C)(=O)=O	inactive	inactive	inactive	inactive	inactive	inactive	inactive	inactive	–
CC/C(=C(\c1ccccc1)c1ccc(OCCN(C)C)cc1)c1ccccc1	–	inactive and 15.6 µM (active) and 21.3 µM (active)	26.8 µM (active) [middle of 5 runs]	49 µM (active) [middle of 4 runs]	61.1 µM (active) [middle of 4 runs]	27.5 µM (active) [middle of 5 runs]	23.9 µM (active) [middle of 5 runs]	–	–
CCCCCCCCCCCCCCCC[N+](C)(C)Cc1ccccc1	31.9 µM (active) and 8.86 µM (active) and 26.6 µM (active)	45 µM (active) and 17.7 µM (active) and 21.3 µM (active)	56.7 µM (active) and 49.8 µM (active) and 21.3 µM (active)	25.3 µM (active) and 39.6 µM (active)	70.8 µM (active) and 55.5 µM (active) and 29.8 µM (active)	56.2 µM (active) and 27.8 µM (active) and 13.3 µM (active)	40.1 µM (active) and 49.8 µM (active) and 23.9 µM (active)	–	–
